Data: PubChem BioAssay (NCATS)
Records with an inconclusive call do not appear. Entries that show only a call come without a potency. Activity calls are given as the source filed them. Calls follow the shape of the dose curve; as a rule, active = well fitted inhibition curve with a large enough effect; inconclusive = small, poorly fitted or top-dose-only effect; inactive = flat fitted curve, though single readings scatter.

Biological target: Calcium and integrin-binding protein 1 (Homo sapiens) (UniProt Q99828)
Experiment: Primary qHTS for Identification of Calcium Integrin Binding Protein 1 (CIB1) Competitor (AID 1508620); also: top concentration of the series differs between compounds
Settings: CIB1-GST / FITC-alphaIIb peptide fluorescence polarization; series mostly up to 57.7 µM
Method in brief: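 Fluorescence polarization competition: GST-tagged CIB1 (1 uM final) preincubated with compound 15 min at room temperature, then FITC-labelled alphaIIb peptide (100 nM final) added. After 15 min at room temperature, polarization read at Ex 480/Em 540.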

Chain of Calcium and integrin-binding protein 1 (Homo sapiens) (Q99828 whole entry, looked up): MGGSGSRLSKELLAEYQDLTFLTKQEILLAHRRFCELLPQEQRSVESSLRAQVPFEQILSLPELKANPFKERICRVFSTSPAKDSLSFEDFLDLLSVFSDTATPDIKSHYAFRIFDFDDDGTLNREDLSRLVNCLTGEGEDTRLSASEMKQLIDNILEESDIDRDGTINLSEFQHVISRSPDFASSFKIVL

Row | Compound | Potency
1 | OC1CCC(Nc2ncc3nc(Nc4c(F)cc(F)cc4F)n([C@@H]4CCOC4)c3n2)CC1 (some centres undefined) | inactive
2 | COc1ccc(C=CC(=O)Nc2ccccc2C(=O)O)cc1OC | inactive
3 | O=C(O)C1=CO[C@@H](O[C@@H]2O[C@H](CO)[C@H](O)[C@H](O)[C@H]2O)[C@@H]2C(CO)=CC[C@H]12 | inactive
4 | O=C(c1ccc(C=Cc2n[nH]c3ccccc23)cc1)N1CCNCC1 | inactive
